Among the test systems are HCT-15 colon; HT29 colon; SNB-75 CNS; SNB-19 CNS; U251 CNS; PC-3 prostate; SK-MEL-5 melanoma; UACC-62 melanoma; LOX IMVI melanoma; SK-MEL-28 melanoma.
Common to all, as to assay: NCI-60 one-dose screen, 48 h (100 = growth as untreated, 0 = no growth, -100 = all killed)
Common to all, as to settings: 10 µM

Molecules are shown by their SMILES. About 83,000 compounds went through this panel and 20% of them were active in at least one assay; those are over-represented in the sample as a whole.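 Each cell line was grown in a 96-well plate and treated with one concentration of compound for 48 hours. Values below 10 were considered active.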 Values without a mark were called inactive. Activity calls are given as the source filed them.

Consider `CCOC(=O)c1cc(C(=O)c2cc(OC)cc(OC)c2)n2ncc3ccccc3c12`, for which the growth was 29.8% with HCT-15 colon; 2.01% (active) with HT29 colon; -10% (active) in the test with SNB-75 CNS; 46.8% in the test on SNB-19 CNS; -13.4% (active) in the test on U251 CNS; 31.7% with PC-3 prostate. Besides, the growth with SK-MEL-5 melanoma is 18.7%; in the test with UACC-62 melanoma it was 41.7%; in the test with LOX IMVI melanoma it was 9.99% (active); in the test on SK-MEL-28 melanoma it was 63%.

In the case of `O=C1/C(=C/c2ccc([N+](=O)[O-])s2)Oc2cc(Cl)ccc21`, the growth was 0.579% (active) in the test on HCT-15 colon; -4.42% (active) with HT29 colon; 58.8% in the test with SNB-75 CNS; 2.32% (active) in the test with SNB-19 CNS; -58% (active) in the test with U251 CNS; -73% (active) in the test with PC-3 prostate. The growth in the test with SK-MEL-5 melanoma is 17.6%; in the test on UACC-62 melanoma it was -37.7% (active); with LOX IMVI melanoma, -78.4% (active); in the test on SK-MEL-28 melanoma, -29.2% (active).

`CN(C)CCCOc1ccc(NC2=C(Cl)C(=O)C(Nc3ccc(OCCCN(C)C)cc3)=C(Cl)C2=O)cc1`: the growth in the test with HCT-15 colon was -82% (active); with HT29 colon, -54.1% (active); in the test with SNB-75 CNS it was -77.9% (active); with SNB-19 CNS it was -48.6% (active); with U251 CNS, -91.2% (active); with PC-3 prostate it was -7.37% (active). Also, the growth with SK-MEL-5 melanoma was -96.6% (active); in the test on UACC-62 melanoma, -74.9% (active); in the test with LOX IMVI melanoma it was -80.5% (active); with SK-MEL-28 melanoma it was 39.4%.

With `CCCCc1oc2ccccc2c1C(=O)c1cc(I)c(OCCN(CC)CC)c(I)c1`, the growth in the test with HCT-15 colon was -50.5% (active); in the test on HT29 colon, -61.2% (active); in the test with SNB-75 CNS, 12.5%; in the test on SNB-19 CNS it was -60.6% (active); in the test with U251 CNS it was -86.3% (active); in the test on PC-3 prostate it was -8.07% (active). In addition, the growth in the test with SK-MEL-5 melanoma was -100% (active); in the test on UACC-62 melanoma, -86.8% (active); in the test with LOX IMVI melanoma, -88.7% (active); in the test with SK-MEL-28 melanoma it was -87.8% (active).

For `COc1ccc(-c2cc(-c3ccc(OC)c(OC)c3)nc(SCCCC(=O)NO)n2)cc1`, the growth was 2.78% (active) in the test on HCT-15 colon; 4.72% (active) in the test on HT29 colon; -19% (active) in the test on SNB-75 CNS; 11.2% with SNB-19 CNS; -9.1% (active) in the test with U251 CNS; 1.17% (active) in the test with PC-3 prostate. Further, the growth in the test on SK-MEL-5 melanoma is -65.2% (active); with UACC-62 melanoma, -55.2% (active); in the test with LOX IMVI melanoma, -79% (active); with SK-MEL-28 melanoma it was 19.2%.

Consider `COc1cc(-c2nn(-c3cccc(NC(=O)CCNc4ccc(N5CCOCC5)cc4)c3)cc2-c2ccncc2)ccc1Cl`, for which the growth in the test with HCT-15 colon was 14.2%; in the test with HT29 colon, 11.8%; in the test on SNB-75 CNS, 40.1%; in the test with SNB-19 CNS, 32.9%; with U251 CNS it was 24%; in the test on PC-3 prostate, 8.06% (active). Besides, the growth is -40.5% (active) in the test with SK-MEL-5 melanoma, 13.9% with UACC-62 melanoma, 6.71% (active) with LOX IMVI melanoma and 31.6% in the test with SK-MEL-28 melanoma.

In the case of `CCN(CC)CC(=O)N(CC)c1ccc(C)c(Cl)c1`, the growth in the test with HCT-15 colon was 101%; in the test with HT29 colon it was 90.1%; in the test with SNB-75 CNS, 96.9%; in the test with SNB-19 CNS it was 104%; in the test on U251 CNS it was 87%; in the test on PC-3 prostate, 88.2%. The growth with SK-MEL-5 melanoma is 98.4%; with UACC-62 melanoma, 97.7%; in the test on LOX IMVI melanoma it was 93.2%; with SK-MEL-28 melanoma, 108%.

Consider `COc1ccccc1/C=N\N/C(N)=N\N=C\c1ccccc1OC`, for which the growth in the test with HCT-15 colon is 1.27% (active); in the test on HT29 colon it was -1.01% (active); in the test with SNB-75 CNS, 21.5%; with SNB-19 CNS, 35.3%; in the test on U251 CNS, 5.71% (active); with PC-3 prostate it was 29.3%. Besides, the growth was -30% (active) in the test with SK-MEL-5 melanoma, 19.7% with UACC-62 melanoma, 5.74% (active) with LOX IMVI melanoma and 56.9% in the test with SK-MEL-28 melanoma.

Take `COc1ccc2nc(-c3ccc(Cl)cc3)cc(-c3nnc(SC/C(=N\O)c4ccccc4)n3-c3ccccc3)c2c1`: the growth was 84.4% in the test with HCT-15 colon; 71.8% in the test with HT29 colon; 102% in the test with SNB-75 CNS; 104% in the test on SNB-19 CNS; 85.8% in the test with U251 CNS; 54.1% in the test on PC-3 prostate. Further, the growth is 79.1% in the test on SK-MEL-5 melanoma, 89.4% in the test with UACC-62 melanoma, 76.1% in the test on LOX IMVI melanoma and 94.3% with SK-MEL-28 melanoma.

For `Cc1ccc(-n2nnnc2N)c(C)c1`, the growth was 106% in the test on HCT-15 colon; 123% in the test on HT29 colon; 101% in the test with SNB-75 CNS; 113% with SNB-19 CNS; 99.5% with U251 CNS; 105% with PC-3 prostate. For the same molecule, the growth in the test on SK-MEL-5 melanoma was 115%; with UACC-62 melanoma, 96.4%; in the test with LOX IMVI melanoma it was 93.8%; in the test on SK-MEL-28 melanoma, 112%.

For the molecule `O=C(N/N=C/c1ccc([N+](=O)[O-])cc1)c1ccccc1Nc1cccc(C(F)(F)F)c1`, the growth with HCT-15 colon is 98.6%; in the test with HT29 colon, 69.8%; with SNB-75 CNS, 87.1%; in the test on SNB-19 CNS, 105%; with U251 CNS it was 89.2%; with PC-3 prostate, 91%. Also, the growth is 83.1% in the test on SK-MEL-5 melanoma, 90.8% in the test with UACC-62 melanoma, 98.1% with LOX IMVI melanoma and 91.7% in the test with SK-MEL-28 melanoma.

As to `CCC(CC)n1c(C)cc(=O)n1C(CC)CC`, the growth was 106% in the test on HCT-15 colon; 111% in the test with HT29 colon; 95.3% with SNB-75 CNS; 96% in the test on SNB-19 CNS; 105% with U251 CNS; 104% in the test on PC-3 prostate. Further, the growth in the test with SK-MEL-5 melanoma is 98.4%; in the test on UACC-62 melanoma it was 101%; in the test with LOX IMVI melanoma it was 102%; in the test on SK-MEL-28 melanoma, 107%.

As for `CCN1C(=O)CC(SC2CC(=O)N(CC)C2=O)C1=O` (stereo not given), the growth in the test with HCT-15 colon is 105%; in the test on HT29 colon, 79.7%; with SNB-75 CNS, 97.4%; in the test with SNB-19 CNS, 95.7%; in the test with U251 CNS it was 102%; in the test with PC-3 prostate it was 101%. Further, the growth in the test with SK-MEL-5 melanoma is 104%; with UACC-62 melanoma, 102%; in the test on LOX IMVI melanoma, 95.2%; in the test on SK-MEL-28 melanoma, 112%.

(Values after PubChem BioAssay (NCI).)
